Results taken from PubChem BioAssay AID652183 (National Center for Advancing Translational Sciences (NCATS), 2013).
Inconclusive results are not listed. A number with no mark means an inactive call. Activity calls are given as the source filed them. The call rests on the fitted dose curve; in most records, active means well fitted inhibition curve with a large enough effect; inconclusive means small, poorly fitted or top-dose-only effect; inactive means no such curve, though single readings can be large or run the other way.

Test: qHTS Assay for Lipid Storage Modulators: Differentiation Assay against Probe and Analogs
Details: 3T3-L1 adipocyte differentiation, BODIPY lipid imaging, 8 d; series mostly up to 20 µM; activity change, negative = inhibition: at the top concentration
Excerpt: Storing lipids as a reservoir for energy or the anabolism of elementary metabolites is a common feature of probably all cells and is conserved from bacteria to humans. The universal cellular lipid storage organelle is the so-called lipid storage droplet (LD). Although ubiquitous, LDs share a simple structure composed of a hydrophobic core that harbors the storage lipids, which is shielded by a droplet-specific phospholipid monolayer to which proteins are attached. The current model of LD biogenesis involves an incorporation of the lipid core into the membrane leaflets of the endoplasmic reticulum (ER) followed by a subsequent budding-like maturation of a LD, which ultimately pinches off. Once released, LD volume can increase by localized lipogenesis or fusion of existing droplets. Storage lipids are re-mobilized enzymatically by lipase activity. Lipase regulation in the adipocyte is heavily studied and involves multiple components including catecholamine signaling, the LD-associated proteins Perilipin and comparative gene identification-58 (CGI-58) and at least two lipases named hormone sensitive lipase (HSL) and adipocyte triglyceride lipase (ATGL). LD regulation outside of the adipocyte is poorly understood and only few components are known. However, there is an urgent need to learn more about ectopic fat depots as mislocalized storage of lipids, for example in the liver or muscle, is an eminent health problem associated with insulin resistance or the metabolic syndrome. We developed a laser-scanning cytometer assay to enable 1,536-well screening and combined the results of the small molecules screen with an RNAi database based on lipid storage. […] NIH Chemical Genomics Center [NCGC] MLPCN Grant: MH085686 Assay Submitter (PI): Mathias Beller, Max-Planck-Institut fur Biophysikalische Chemie
3T3L1 cells were obtained from ATCC (CL-173). Pre-adipocyte medium (PM-1), differentiation medium (DM-2) and after adipocyte medium (AM-1) were purchased from Zen-Bio (# PM-1-L1, DM-2-L1, AM-1-L1). 200 uL of PM-1containing 3,000 cells was dispensed into each well of a 96-well plate (Corning, #3340), and the assay plates were incubated at 37 °C, 95% humidity and 5% CO2 for 3-5 days. The differentiation of pre-adipocyte to adipocyte was induced by removing the pre-adipocyte medium and replacing with 200 uL of differentiation medium. 1 uL of compounds at different concentrations dissolved in differentiation medium were added to the assay plates, along with medium exchange for differentiation to test their effects on adipocyte differentiation. The final DMSO concentration was 0.5%.Triacsin C (Sigma-Aldrich T-4540), an inhibitor of long-chain fatty acyl CoA synthetase that blocks synthesis of triglycerides, was used as a positive control for lipid under-storage. […]

Structure (SMILES) | activity change, negative = inhibition [%] | Potency
CCOc1ccc(CCNC(=O)c2cc3sccc3n2Cc2ccc(F)cc2F)cc1OCC | -77.8 | 
CCOc1ccc(CCNC(=O)c2cc3ccccc3n2Cc2ccccn2)cc1OCC |  | 12.6 µM (active)
CCOc1ccc(CCNC(=O)c2cc3sccc3n2CCN(C)C)cc1OCC | -57.2 | 
CCOC(=O)C1CCN(C(=O)C2(NC(=O)Nc3ccccc3Cl)CCCC2)CC1 | 56 | 
